The results in this text go back to PubChem BioAssay (NCATS).

Where “and” joins values, the source holds several entries; their conditions need not be identical. Equal values may be shown once. Unmarked numbers belong to inactive results. Inconclusive results are not listed. Calls of active or inactive are those of the source. Calls come from the whole dose curve; as a rule, active = well fitted curve in the direction sought with a large enough effect; inconclusive = small, poorly fitted or top-dose-only effect, or another doubt; inactive = no such curve, though single readings can be large; an effect the other way counts as inactive or inconclusive.

Test [1] is described as follows: Primary qHTS for inhibitors of nuclear receptor binding SET domain protein 2 (NSD2) in an RCH-ACV wild type WT cells (2C) (AID 1645877). For activity change, negative = cell killing: % is set by controls: 0 for no effect and ±100 for the full control effect. Note: nearly all actives have a fitted effect of over 70% in size. Note: potency is the fitted concentration of half-maximal effect. Particulars: RCH-ACV (leukaemia line) NSD2 WT (2C) viability, CellTiter-Glo, 72 h; series mostly up to 44.9 µM.
Test [2] addresses Glutathione peroxidase 1 (Homo sapiens) (UniProt P07203). As to the kind of experiment: Primary qHTS Assay for Inhibitors of Recombinant Selenoprotein Glutathione Peroxidase 1 (GPX1) (AID 1845191). For activity, negative = inhibition: % is set by controls: 0 for no effect and ±100 for the full control effect. Note: nearly all actives have a fitted effect of over 65% in size. Note: potency is the fitted concentration of half-maximal effect. Particulars: recombinant GPX1, GR-coupled NADPH fluorescence, 15 min; series mostly up to 48.8 µM. Summed up: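 GR-coupled readout: NADPH consumption tracked by fluorescence, ex 340/em 450 nm, at t=0 and after 15 min at RT. Final mix 10 nM GPX1, 1 mM GSH, 0.5 mM CHP, 0.5 mM NADPH, 100 nM GR, 0.01% BSA, following 30 min enzyme–compound preincubation.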

Test [3] addresses Luciferin 4-monooxygenase (Photinus pyralis) (UniProt P08659). As to the kind of experiment: Primary firefly luciferase (FLuc) qHTS assay for identification of artifact compounds. (AID 1845220).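 For activity change, negative = inhibition: plate controls were DMSO vehicle for no effect and no enzyme for full effect.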 Note: nearly all actives have a fitted effect of over 60% in size. Note: potency is the fitted concentration of half-maximal effect. Particulars: purified firefly luciferase, luminescence, 5 min; series mostly up to 54.1 µM. In a few lines: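 Titrated compounds were incubated 15 min at RT, protected from light, with luciferin and ATP at 10 uM; reaction started with 10 nM FLuc, luminescence imaged at 5 min, and concentration-response fitted by Hill equation.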

Test [4] can be described thus: Primary fluorescence-based thiol-reactive (MSTI) qHTS assay for identification of artifact compounds. (AID 1845221).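 For activity change, negative = thiol reactive: thiol-reactive compounds lower the probe fluorescence signal.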 Note: nearly all actives have a fitted effect of over 65% in size. Note: potency is the fitted concentration of half-maximal effect. Conditions: MSTI thiol-reactivity probe, 1 h; series mostly up to 53.8 µM. In a few lines: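 MSTI probe at 4 uM final in 2% DMSO/PBS pH 7.4; compounds, 1 h at room temperature in dark. Fluorescence Ex/Em 525/598 nm, normalised to Acetyl-MSTI and MSTI, fitted to 4-parameter Hill.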
(qHTS replaces the single test concentration by a dilution series.)

Test [5] has as its system Nanoluciferase (engineered Oplophorus gracilirostris luciferase). In words: Primary Nanoluciferase (NLuc) qHTS assay for identification of artifact compounds. (AID 1845222).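 Note: NLuc secreted into diluted conditioned medium of S16 cells; 0% = DMSO and -100% = no enzyme.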 Conditions: NLuc-conditioned medium, Nano-Glo luminescence, 5 min; series mostly up to 54.1 µM. In a few lines:
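qHTS format, against NLuc in S16 cell-conditioned medium. Nano-Glo substrate 1:100 was added after 15 min at room temperature. Luminescence was taken after a further 5 min.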

Test [6] in a line: Primary redox qHTS assay for identification of artifact compounds. (AID 1845223).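 Note: 0% = DMSO and 100% = reference compound.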 Particulars: Amplex Red/HRP redox cycling with DTT, fluorescence; series mostly up to 53.8 µM. Summed up:
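Redox-cycling detection via DTT (250 uM final) oxidation coupled to Amplex Red (25 uM)/HRP (250 mU/mL) in HBSS. 15 min preincubation plus 30 min after DTT, room temperature. Ex/Em 525/598 nm; 4-parameter Hill fit against DMSO and 10 uM DA3003.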

In test [7] the target is Phospholipid hydroperoxide glutathione peroxidase GPX4 (Homo sapiens) (UniProt P36969). In words: Primary qHTS Assay for Inhibitors of Recombinant Selenoprotein Glutathione Peroxidase 4 (GPX4) (AID 1845192). For activity change, negative = inhibition: % is set by controls: 0 for no effect and ±100 for the full control effect. Note: nearly all actives have a fitted effect of over 65% in size. Note: potency is the fitted concentration of half-maximal effect. Conditions: recombinant GPX4, GR-coupled NADPH fluorescence, 15 min; series mostly up to 50 µM. Summed up:
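Steps: GPX4 plus compound, 30 min RT; add GR/GSH/NADPH master mix; start with cumene hydroperoxide; read 340/450 nm fluorescence at 0 and 15 min. Finals were 200 nM GPX4, 1 mM GSH, 0.5 mM CHP, 0.5 mM NADPH, 100 nM GR.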

Sequence of Phospholipid hydroperoxide glutathione peroxidase GPX4 (Homo sapiens) (P36969 whole entry, looked up): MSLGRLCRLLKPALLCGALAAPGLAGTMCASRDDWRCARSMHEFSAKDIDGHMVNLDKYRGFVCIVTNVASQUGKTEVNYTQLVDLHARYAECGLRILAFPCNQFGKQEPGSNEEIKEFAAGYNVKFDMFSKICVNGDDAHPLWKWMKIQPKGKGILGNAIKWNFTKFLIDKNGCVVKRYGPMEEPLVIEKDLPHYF
Sequence of Glutathione peroxidase 1 (Homo sapiens) (P07203 whole entry, looked up): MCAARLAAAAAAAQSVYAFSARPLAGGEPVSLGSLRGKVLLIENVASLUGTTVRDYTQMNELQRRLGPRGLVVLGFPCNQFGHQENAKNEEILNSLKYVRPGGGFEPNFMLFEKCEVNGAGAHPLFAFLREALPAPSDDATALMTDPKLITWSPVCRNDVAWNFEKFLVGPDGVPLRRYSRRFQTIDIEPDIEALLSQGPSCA

As to `COc1cc(O)c2c(c1)C1=C[C@H](O)[C@@H](O)C[C@]1(C)OC2=O`, the Potency entry in test [1], in test [2], in test [3], in test [4], in test [5] and in test [6] was “inactive” each time.

As for `O=C(Nc1c(-c2cccs2)nc2ccccn12)c1ccc(Cl)cc1`, the Potency result in test [1], in test [2], in test [3], in test [4], in test [5] and in test [6] was “inactive” throughout.

In the case of `CC(Nc1ncnc2nc[nH]c12)c1cc2cccc(Cl)c2c(=O)n1-c1ccccc1` (stereo not given), the Potency in test [1] was 0.468 µM (active). Also, the Potency result in test [7], in test [3], in test [4] and in test [5] was “inactive” throughout.

In the case of `CO/N=C(/C(=O)N[C@@H]1C(=O)N2C(C(=O)O)=C(Cn3ccc(=N)n3CCO)CS[C@H]12)c1csc(N)n1`, the Potency entry in test [1], in test [3], in test [5] and in test [6] was “inactive” throughout. Also, the Potency in test [2] was 8060 nM (active).

As to `C[C@@H]1CN(Cc2ncccn2)C[C@H]1c1nc2c(cnn2C2CCOCC2)c(=O)[nH]1`, the Potency entry in test [1], in test [2], in test [3], in test [4], in test [5] and in test [6] was “inactive” each time.

Regarding `Cc1ccc(C(=O)Nc2noc3ccccc23)cc1`, the Potency result in test [1], in test [2], in test [4], in test [5] and in test [6] was “inactive” in each case. In addition, the Potency in test [3] is 84.9 nM (active).

For `CC(C)CCC(=O)CC1c2ccccc2C(=O)N1c1ccc2ccc(Cl)nc2n1` (stereo not given), the Potency result in test [1], in test [2], in test [3], in test [4], in test [5] and in test [6] was “inactive” each time.

For the molecule `Nc1ccc(/C=C/C(=O)NCc2cc3cc(-c4ccc(C(=O)N5CCC(F)(F)CC5)cc4)cc(-c4ccc(F)cc4)c3o2)cn1`, the Potency in test [1] is 332 nM (active) and 206 nM (active). Besides, the Potency entry in test [2], in test [3], in test [5] and in test [6] was “inactive” in each case.

Regarding `CCOC(=O)C(CCc1ccccc1)NC(C)C(=O)N1C(=O)N(C)CC1C(=O)O` (stereo not given), the Potency entry in test [1], in test [7], in test [3], in test [4], in test [5] and in test [6] was “inactive” each time.

Turning to `CC(C)(C(=O)NCC(F)(F)C(F)(F)F)C(=O)NC1C(=O)Nc2ccccc2-c2ccccc21` (stereo not given), the Potency in test [1] is 14.5 µM (active). In addition, the Potency result in test [7], in test [3], in test [4], in test [5] and in test [6] was “inactive” in each case.

Regarding `COc1ccc(C2=N[C@@H](c3ccc(Cl)cc3)[C@@H](c3ccc(Cl)cc3)N2C(=O)N2CCNC(=O)C2)c(OC(C)C)c1`, the Potency in test [1] was 1.63 µM (active). Besides, the Potency entry in test [7], in test [3], in test [4], in test [5] and in test [6] was “inactive” in each case.

On to `CCOc1cc(CC(=O)NC(CC(C)C)c2ccccc2N2CCCCC2)ccc1C(=O)O` (stereo not given), for which the Potency entry in test [1], in test [7], in test [3], in test [4], in test [5] and in test [6] was “inactive” throughout.

Regarding `CC(NC(=O)C(O)C(C)C)C(=O)NC1C(=O)N(C)CCc2ccccc21` (stereo not given), the Potency result in test [1], in test [7], in test [3], in test [4], in test [5] and in test [6] was “inactive” each time.

In the case of `C1CCC[C@H]2CCCN3CC[C@@H](CCCCCC[C@@H]4CCCN5CC[C@@H](CC1)O[C@@H]45)O[C@@H]23`, in test [1], the activity change, negative = cell killing was -1.13% [at 0.177 µM]. Besides, the activity change, negative = inhibition in test [7] is -4.98% [at 0.121 µM]. Besides, the outcome in test [3] was “inactive [at 0.0969 µM]”. Besides, in test [4], the activity change, negative = thiol reactive is 0.0753% [at 0.0963 µM]. The activity, negative = inhibition in test [5] was 2.4% [at 0.0969 µM]. The redox activity (% of DA3003) in test [6] was -1.13% [at 0.0963 µM].

Turning to `CNC(=O)c1cccc(-c2ccc3c(N4CCOC[C@@H]4C)nc(N4CCOC[C@@H]4C)nc3n2)c1`, the Potency in test [1] is 230 nM (active) and 326 nM (active) and 296 nM (active). Further, the Potency result in test [7], in test [3], in test [4], in test [5] and in test [6] was “inactive” in each case.

As for `CC(C)C(N)C(=O)OCCOCn1cnc2c(=O)[nH]c(N)nc21` (stereo not given), the Potency result in test [1], in test [7], in test [3], in test [4] and in test [5] was “inactive” each time.

Regarding `CC1(C)CC[C@]2(C(=O)O)CC[C@]3(C)C(=CCC4[C@@]5(C)C[C@@H](O)[C@H](O)C(C)(C)C5CC[C@]43C)C2C1` (stereo not given in full), the Potency result in test [1], in test [7], in test [3], in test [4] and in test [6] was “inactive” each time.

For `O=C1OCC(c2ccccc2)=C1Cc1ccccc1`, the Potency result in test [1], in test [7], in test [3], in test [4] and in test [6] was “inactive” each time.

`CC1CCN(C(=O)CC#N)CC1N(C)c1ncnc2[nH]ccc12` (stereo not given): the Potency entry in test [1], in test [7], in test [3], in test [4], in test [5] and in test [6] was “inactive” in each case.

Take `CC(C)(F)C[C@@H](N[C@@H](c1ccc(-c2ccc(S(C)(=O)=O)cc2)cc1)C(F)(F)F)C(=O)NC1(C#N)CC1`: the Potency entry in test [1], in test [7], in test [3], in test [4], in test [5] and in test [6] was “inactive” throughout.

On to `CC(C)CN(C[C@@H](O)[C@H](Cc1ccccc1)NC(=O)O[C@@H]1CO[C@H]2OCC[C@H]21)S(=O)(=O)c1ccc(N)cc1`, for which the Potency result in test [1], in test [7], in test [3], in test [4], in test [5] and in test [6] was “inactive” each time.

Take `COc1cc2c(cc1OC)-c1[nH]nc(Nc3cccc(F)c3)c1C2`: the Potency in test [1] was 0.0578 µM (active); in test [4], 1890 nM (active). The Potency result in test [7], in test [3], in test [5] and in test [6] was “inactive” in each case.

Regarding `CNC(=O)c1ccccc1Nc1nc(Nc2ccc3c(c2OC)CCCC(N2CCN(CCO)CC2)C3)ncc1Cl` (stereo not given), in test [1], the Potency is 7.28 µM (active). Also, the Potency result in test [7], in test [3], in test [4], in test [5] and in test [6] was “inactive” throughout.

As to `O=C(O)c1cn(C2CC2)c2cc(N3C[C@@H]4C[C@H]3CN4)c(F)cc2c1=O`, the Potency entry in test [1], in test [3], in test [4], in test [5] and in test [6] was “inactive” throughout. Also, in test [7], the Potency was 10100 nM (active).

As for `CN(C)C/C=C/C(=O)Nc1cc2c(Nc3ccc(F)c(Cl)c3)ncnc2cc1OC1CCOC1` (stereo not given), the Potency in test [1] was 2.3 µM (active). The Potency entry in test [7], in test [3], in test [4], in test [5] and in test [6] was “inactive” each time.

Take `CCNC(=O)Nc1ccc(-c2nc3c(c(N4CCOC[C@@H]4C)n2)CCN(c2ncccn2)C3)cc1`: the Potency in test [1] is 0.103 µM (active). Further, the Potency entry in test [7], in test [3], in test [4] and in test [6] was “inactive” each time.

For the molecule `CO[C@H]1O[C@@H]2O[C@]3(C)CC[C@H]4[C@H](C)CC[C@@H]([C@H]1C)[C@@]24OO3`, the Potency in test [1] is 7.28 µM (active). Besides, the Potency result in test [7], in test [3], in test [4], in test [5] and in test [6] was “inactive” each time.

As for `CC(C)CC1NC(=O)C(C)NC(=O)C(CC(C)C)OC(=O)CCCNC1=O` (stereo not given), the Potency entry in test [1], in test [7], in test [3], in test [4] and in test [5] was “inactive” in each case.
